Test results as given in PubChem BioAssay (NCI).
The panel holds about 83,000 compounds, 20% with a hit somewhere; the sample as a whole holds those more often.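 96-well plates, one dose, 48 hours. Percent growth reported; active if below 10.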 Values without a mark were called inactive. Activity calls are given as the source filed them.

Each molecule was assayed on OVCAR-8 ovarian (assay: NCI-60 one-dose screen, 48 h (100 = growth as untreated, 0 = no growth, -100 = all killed)). Settings: 10 µM unless noted.

First: CCCCCN1C=C/C(=C\C(=O)N(C)c2ccc(Oc3ccccc3)cc2)c2ccccc21
Second: CCCCCN1C=C/C(=C\C(=O)n2ccc3ccccc32)c2ccccc21
The growth of the first is lower: 80.3% for the first, 93.6% for the second.

First: CNC(=O)c1cncc(Cn2nc(C)c(NC(=O)c3ccc(COc4ccc(C(F)(F)F)cc4C)cc3)c2C)c1
Second: COc1ccc(Cc2cnc(NC(=O)c3ccc4c(c3)OCCO4)s2)cc1
The growth of the first is higher: 55% for the first, 16.9% for the second.

Compared with `Nc1c(C(=O)Nc2ccnc3ccccc23)sc2nc3c(cc12)CN(Cc1ccccc1)CC3`, `COc1cccc(/C=N/NC(=O)c2cnn3c2NC(c2ccccc2)C3)c1Oc1ccccc1` (configuration not stated) is higher in growth: 69.5% for the first, 89% for the second.

Going from `CC1=C(C(=O)/C=C/c2ccc(N(C)C)cc2)C(c2ccccc2)NC(=S)N1` (configuration not stated) to `CC(=O)N1c2ccccc2NC2=C(C(=O)NC2(C)C)C1c1ccco1` (configuration not stated), the growth falls from 102% to 100%.

Going from `Nc1nc(Nc2ccccc2SSc2ccccc2Nc2nc(N)nc(-c3cccs3)n2)nc(-c2ccsc2)n1` to `Cc1nc(N)nc(N[C@@H](C)c2nc3cccc(NCc4ccc(C(=O)NO)cc4)c3c(=O)n2-c2ccccc2)n1`, the growth falls from 76.9% to 70.3%.

Compared with `COc1cc2c(cc1OC)C(=O)/C(=C/c1cc(C)c(O)c(C)c1)S2`, `COc1cc2c(=O)n(CCCN(C)C)c3c4cc5c(cc4ccc3c2cc1OC)OCO5` is higher in growth: 37% for the first, 48.3% for the second.

First: O=C(Nc1ccc(NC(=O)c2cc(=O)[nH]c3ccccc23)cc1)Nc1cccc(Cl)c1
Second: COc1ccc(NC(=O)c2cc(NCc3cc(O)ccc3O)ccc2O)cc1
The growth of the first is higher: 85.9% for the first, 83.3% for the second.

First: COc1ccc(/C=C2\Oc3cc(OCCCN4CCCCC4)ccc3C2=O)cc1OC
Second: COc1cc2nc(-c3ccc(Cl)cc3)cc(OCCCN3CCCC3)c2cc1OC
The growth of the first is higher: 94.4% for the first, 56.2% for the second.

First: Cc1ccc(/C=N/NC(=O)CSc2nc3ccccc3c(=O)n2Cc2ccc(S(N)(=O)=O)cc2)cc1
Second: COc1ccc(C(=O)c2nc3ccccc3n2CC(=O)c2ccc(Cl)cc2)cc1
The growth of the first is higher: 93.6% for the first, 37.2% for the second.

First: COc1cc(/C(C)=C(\c2ccc(Cl)cc2)c2ccc(OCCN3CCCC3)cc2)ccc1F
Second: COc1ccc(C/C(=C(\C)c2ccc(OCCN3CCCC3)cc2)c2ccc(OCCN3CCCC3)cc2)cc1
The growth of the first is higher: 69.1% for the first, 64.9% for the second.

Compared with `COc1cc2nc(-c3ccc(Cl)cc3)cc(OCCCN3CCOCC3)c2cc1OC`, `COc1cc2nc(-c3ccc(C(F)(F)F)cc3)cc(OCCCN3CCOCC3)c2cc1OC` is lower in growth: 42.7% for the first, 41.6% for the second.

Going from `COc1ccc(NC(N)=NCCCOc2ccc(F)cc2)cc1` to `C[C@@H](Nc1ncnc2ccc(-c3cnc(N)nc3)cc12)c1ccc(F)cc1`, the growth falls from 94.1% to 78.1%.

Going from `COC(=O)CNC(=O)[C@]12CCC(C)(C)C[C@H]1C1=CC[C@@H]3[C@@]4(C)Cc5c([nH]c6ccccc56)C(C)(C)[C@@H]4CC[C@@]3(C)[C@]1(C)CC2` to `C[C@H]1[C@H](C)CC[C@]2(C(=O)NCC#CCN3CCN(C)CC3)CC[C@]3(C)C(=CC[C@@H]4[C@@]5(C)Cc6c([nH]c7ccccc67)C(C)(C)[C@@H]5CC[C@]43C)[C@H]12`, the growth rises from 85.2% to 90.2%.

Compared with `Cc1cc2nc3c4ccc(Br)cc4n(CCN(C)C)c3nc2cc1C`, `CC1(C)CC(=O)C2=C(C1)N(c1ccc(F)cc1F)C(N)=C(C#N)C2c1cc(Br)ccc1F` (configuration not stated) is higher in growth: 21.6% for the first, 86.7% for the second.

Compared with `O=C1c2c(c3c4cccc(F)c4[nH]c3c3ccc4ccccc4c23)C(=O)N1O`, `O=S(=O)(NCCNc1nccc(-c2c(-c3cccc(F)c3)nc3sccn23)n1)c1ccc(Cl)cc1` is higher in growth: 42.2% for the first, 53.6% for the second.

First: O=C1OC(Cc2ccccc2)C1c1ccccc1 (configuration not stated)
Second: CC(Sc1nc2sc3c(c2c(=O)n1-c1ccc(Cl)cc1)CCCC3)C(=O)Nc1nc(-c2ccc(Br)cc2)cs1 (configuration not stated)
The growth of the first is lower: 100% for the first, 103% for the second.

Work on `COc1cc(NC(C)CCCNC(=O)CCC(=O)NCCCNCCCCCCCCNCCCNC(=O)CCC(=O)NCCCC(C)Nc2cc(OC)cc3cccnc23)c2ncccc2c1` (configuration not stated) yielded a growth of 70.6%.

In the case of `CCN(CC)CC[n+]1cc2cc(OC)c(OC)cc2c2ccc3cc4c(cc3c21)OCO4`, the growth is reported as -82.8% (active).
`C[C@H]1[C@H](C)CC[C@]2(C(=O)Nc3ccc4ncccc4c3)CC[C@]3(C)C(=CC[C@@H]4[C@@]5(C)CCCNC(C)(C)[C@@H]5CC[C@]43C)[C@H]12` was tested, and the growth was -80.5% (active).
For `CC1(C)CC[C@]23CC[C@]4(C)[C@H](CC[C@@H]5[C@@]6(C)CCCNC(C)(C)[C@@H]6CC[C@]54C)[C@H]2[C@H]1OC3`, the growth was -45.6% (active).

Work on `COc1cc(NC(C)CCCNC(=O)CCC(=O)NCCCNCCCCCCCCCCNCCCNC(=O)CCC(=O)NCCCC(C)Nc2cc(OC)cc3cccnc23)c2ncccc2c1` (configuration not stated) yielded a growth of 77.7% [8 µM].
